Assay in all cases: NCI-60 one-dose screen, 48 h (100 = growth as untreated, 0 = no growth, -100 = all killed)
Assay [1] has as its system DU-145 prostate. Particulars: 10 µM unless noted.
Assay [2] relates to K-562 leukemia. Particulars: 10 µM unless noted.
The test system of assay [3] is MALME-3M melanoma. Particulars: 10 µM unless noted.
Assay [4] concerns MDA-MB-231 breast. Particulars: 10 µM unless noted.
In assay [5] the test system is RXF 393 renal. Particulars: 10 µM unless noted.
Assay [6] relates to SF-268 CNS. Particulars: 10 µM unless noted.
In assay [7] the test system is SF-295 CNS. Particulars: 10 µM unless noted.
The subject of assay [8] is SF-539 CNS. Particulars: 10 µM unless noted.
The subject of assay [9] is UACC-257 melanoma. The following applies: 10 µM unless noted.
Assay [10] relates to M14 melanoma. The following applies: 10 µM unless noted.
In assay [11] the test system is HCT-15 colon. Particulars: 10 µM unless noted.
The test system of assay [12] is SNB-19 CNS. The following applies: 10 µM unless noted.
For assay [13], the system named is U251 CNS. Particulars: 10 µM unless noted.
In assay [14] the test system is PC-3 prostate. Particulars: 10 µM unless noted.
The test system of assay [15] is SK-MEL-5 melanoma. Particulars: 10 µM unless noted.
Assay [16] has as its system UACC-62 melanoma. The following applies: 10 µM unless noted.
The test system of assay [17] is LOX IMVI melanoma. Particulars: 10 µM.
Assay [18] concerns SK-MEL-28 melanoma. The following applies: 10 µM unless noted.
The test system of assay [19] is HT29 colon. Particulars: 10 µM unless noted.
The subject of assay [20] is SNB-75 CNS. The following applies: 10 µM unless noted.

Compounds without any hit were thinned out: in the full panel of roughly 83,000, 20% have a hit.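 Each cell line was grown in a 96-well plate and treated with one concentration of compound for 48 hours. Values below 10 were considered active.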 Values without a mark were called inactive. The source made the active and inactive calls.

As for `COc1c(F)ccc(C(=O)Nc2ccc3nc(NC(=O)C4CCCN(S(=O)(=O)c5ccc(Br)c(F)c5)C4)sc3c2)c1F` (stereo unspecified), the growth is 102% in assay [1]; 62.5% in assay [2]; 95.6% in [3]; 83.5% in assay [4]; -1.15% (active) in [5]; 96.7% in assay [6]. Besides, the growth in assay [7] is 72.5%; in assay [8], 64.5%; in assay [9], 80.7%; in assay [10] it was 80.7%; in assay [11], 73.6%; in [12], 81.9%. Moreover, the growth in [13] was 69.8%; in assay [14] it was 62.6%; in assay [15], 85.7%; in [16], 72%; in [17], 78.9%; in assay [18] it was 99.6%.

For the molecule `CCCCNC(=S)Nc1ccc(OCc2nc3ccccc3[nH]2)cc1`, the growth in assay [1] is 58.9%; in assay [2], 28.6%; in [3] it was 77.5%; in assay [4] it was 65.2%; in assay [5], 99.5%; in [6], 44.2%. Further, the growth in assay [7] was 53.7%; in [8], 56.2%; in assay [9], 83.5%; in [11] it was 47.9%; in [19], 50.3%; in assay [20], 56%. The growth in assay [13] was 57.4%; in assay [14] it was 58.2%; in [15], 78%; in [16], 38.2%; in assay [18] it was 88.2%.

For `Nc1nc(-c2ccccc2)c(N=Nc2ccc([N+](=O)[O-])cc2Cl)s1`, the growth in [1] was 95.4%; in assay [2], 67.3%; in assay [3], 108%; in assay [4], 87.8%; in [5], 109%; in assay [6], 90.2%. The growth in assay [7] is 92.1%; in assay [8], 96.5%; in assay [9], 61.6%; in assay [11] it was 68.1%; in [19], 96.2%; in assay [20], 85.7%. Also, the growth in [12] was 96.3%; in assay [13] it was 82.5%; in assay [14], 77.7%; in assay [15], 42.5%; in assay [16], 57.8%; in [17], 98%. Moreover, in [18], the growth is 89.1%.

Turning to `C=C1CC[C@@H]2[C@]3(C)COC(c4ccccc4)O[C@@H]3CC[C@@]2(C)[C@@H]1C/C=C1/C(=O)OCC1OC(C)=O` (stereo partly specified), the growth in [1] was 22.5%; in assay [2], -39.6% (active); in [3], -54.8% (active); in [4], -83.1% (active); in [5] it was -87.7% (active); in assay [6], 35.1%. In addition, the growth in [7] was -4.5% (active); in [8], -100% (active); in [9], -49.6% (active); in assay [11], -87.3% (active); in assay [19], -93.1% (active); in assay [12] it was 55.5%. Also, the growth is -89.9% (active) in assay [13]; -41.4% (active) in assay [14]; -45.1% (active) in assay [15]; -82.7% (active) in [16]; -100% (active) in assay [17]; -86.9% (active) in [18].

`C=C1CCC2C3(C)COC(c4ccco4)OC3CCC2(C)C1CC(Sc1ccccc1)C1=CCOC1=O` (stereo unspecified): the growth is 78.4% in assay [1]; 18.5% in assay [2]; 94.9% in assay [3]; 78.5% in [4]; 96.5% in assay [5]; 91.5% in [6]. Also, the growth in [7] was 76.1%; in assay [8], 48.3%; in assay [9] it was 54.1%; in assay [10], 61.6%; in [11], 3.97% (active); in assay [12], 86.2%. Moreover, the growth was 31.9% in [13]; 50.2% in [14]; 63.4% in assay [15]; 30.2% in assay [16]; -96.1% (active) in assay [17]; 56.1% in assay [18].

`CCCSc1nc(NCCc2c[nH]c3ccccc23)c(C#N)c(-c2ccccc2)n1`: the growth in assay [1] was 75.3%; in assay [2], 25.2%; in assay [3], 100%; in assay [4], 40.6%; in [5], 55.2%; in assay [6], 70.5%. Further, the growth in [7] was 72.6%; in assay [8], 66.2%; in assay [9] it was 100%; in assay [11], 27.3%; in [19], 30.3%; in assay [20], 87.7%. Further, the growth is 44.6% in assay [13]; 35% in assay [14]; 41.6% in assay [15]; 76.3% in assay [16]; 53.3% in assay [17]; 97.4% in assay [18].

Take `Cc1cc(C)cc(NC(=O)Cn2cc(COn3nnc4ccccc43)nn2)c1`: the growth in assay [1] was 111%; in [2] it was 102%; in assay [3], 108%; in [4], 106%; in assay [5], 122%; in assay [6], 116%. The growth was 110% in assay [7]; 99.6% in assay [8]; 101% in assay [9]; 106% in [11]; 104% in [19]; 96.3% in assay [20]. In addition, the growth in assay [12] was 96.2%; in assay [13], 103%; in assay [14], 97.9%; in assay [15] it was 101%; in assay [16], 96.9%; in assay [17] it was 100%. In assay [18], the growth is 100%.

Consider `O=c1oc2ccccc2cc1-c1csc(N2N=C(c3ccccc3)CC2c2ccc(N3CCOCC3)cc2)n1` (stereo unspecified), for which the growth in assay [1] is 113%; in assay [2], 107%; in assay [3] it was 116%; in [4], 90.3%; in assay [5] it was 112%; in assay [6] it was 127%. Further, the growth in [7] is 105%; in assay [8] it was 100%; in assay [9], 119%; in assay [10], 103%; in [11], 96.6%; in assay [20], 101%. The growth in assay [12] was 116%; in assay [13], 109%; in [14] it was 102%; in assay [15], 105%; in assay [16], 92.2%; in assay [17], 86.7%. Further, in assay [18], the growth was 109%.

The values are drawn from PubChem BioAssay (NCI).
